Shown are actives, neighbours in structure and some others; about 9.2% of the full set was active somewhere.
FLuc modulator: inhibits or activates purified firefly luciferase, miR-21 counter-screen. Potency, µM (series often up to 57.5 µM), hits mostly inhibitors. P08659. actives 6.9% (n = 360,000). AID 588342. purified FLuc, Km substrates, luminescence inhibition; note: nearly all actives have a fitted effect of over 55% in size
Target sequence (P08659 whole entry, looked up): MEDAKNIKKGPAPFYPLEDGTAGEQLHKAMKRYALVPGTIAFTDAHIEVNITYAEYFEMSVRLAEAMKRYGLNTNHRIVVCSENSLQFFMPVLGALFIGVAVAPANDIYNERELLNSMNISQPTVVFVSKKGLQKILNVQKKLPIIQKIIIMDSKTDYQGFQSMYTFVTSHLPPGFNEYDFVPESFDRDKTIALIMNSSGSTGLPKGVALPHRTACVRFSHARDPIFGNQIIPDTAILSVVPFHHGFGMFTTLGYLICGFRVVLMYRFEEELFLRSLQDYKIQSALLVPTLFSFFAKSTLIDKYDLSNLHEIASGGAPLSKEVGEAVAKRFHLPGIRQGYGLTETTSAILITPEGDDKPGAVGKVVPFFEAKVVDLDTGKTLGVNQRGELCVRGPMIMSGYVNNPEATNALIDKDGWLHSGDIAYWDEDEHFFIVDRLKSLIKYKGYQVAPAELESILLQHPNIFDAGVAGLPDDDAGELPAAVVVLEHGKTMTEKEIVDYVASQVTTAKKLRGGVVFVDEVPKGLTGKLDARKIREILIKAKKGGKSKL
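Biochemical qHTS of compounds, final roughly 60 µM downward over six points, against 10 nM purified firefly luciferase using Km concentrations of substrates (10 uM D-luciferin, 10 uM ATP) in Tris acetate pH 7.5 buffer; luminescence output.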
Rab9 promoter act: activators of Rab9 promoter. Potency, µM (top dose mostly 9.22 µM), most hits filed as activators. Huh7 Rab9 promoter-luciferase reporter, luminescence, 24 h. actives 2.8% (n = 320,000). AID 485297; note: nearly all actives have a fitted effect of over 60% in size
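Luciferase signal after 10 min detection reagent at ambient indicates Rab9 promoter upregulation; stably transfected Huh7 cells were treated 24 h with compound in DMSO at 37 °C, 5% CO2.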
ELG1 DNA repair: blocks ELG1-dependent DNA repair in HEK293T cells; HEK293T ELG1-luciferase reporter, luminescence, 16 h; DNA damage induced by 5-fluorouridine; AID 504467; Potency, µM (top dose mostly 46.1 µM), usual class: inhibitors; actives 2.3% (n = 330,000); note: nearly all actives have a fitted effect of over 55% in size
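Step one: seed 2,000 cells per well. Step two: pin-transfer compound or DMSO alongside 5-fluorouridine. Step three: incubate 16 hr, 37 °C, 5% CO2. Step four: add ONE-Glo, wait 30 min, read luminescence.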
SMN2 splice up: increases expression of the SMN2 splice variant. HEK293 SMN2-luciferase splicing reporter, luminescence, 30-36 h. Potency, µM (series often up to 46.1 µM), hits mostly activators. actives 2.8% (n = 210,000). AID 1458; note: nearly all actives have a fitted effect of over 55% in size
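HEK293 cells carry an SMN2 […]–luciferase reporter in which exon 7 inclusion puts luciferase in frame. Cells were plated 10-12 h before compound addition, then incubated 30-36 h at 37C. ONE-Glo luminescence was read; sodium butyrate at 4.5 mM final served as control.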
ELG1 genotox: inducers of genotoxicity in HEK293T ELG1-luciferase cells; HEK293T ELG1-luciferase reporter, luminescence, 16 h; Potency, µM (top dose mostly 46 µM), actives largely listed as activators; actives 1.3% (n = 330,000); AID 504466; note: nearly all actives have a fitted effect of over 60% in size
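After overnight (16 hr) compound treatment at 37 °C, ELG1-luciferase HEK293T cells were lysed with ONE-Glo; luminescence quantified 30 min later at room temperature.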
NPC1 promoter act: activates the NPC1 promoter; AID 485313; actives 2.4% (n = 320,000); Potency, µM (doses to about 9.22 µM), usual class: activators; Huh7 NPC1 promoter luciferase reporter, 24 h; note: nearly all actives have a fitted effect of over 60% in size
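NPC1 promoter–luciferase Huh7 cells; 24 h compound; luminescence.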
Hits are given with their value; - = inactive; ? = inconclusive; . = no result shown; [ ] = dose if it differs, or a comment. Calls come from the whole dose curve; as a rule, active = well fitted curve in the direction sought with a large enough effect; inconclusive = small, poorly fitted or top-dose-only effect, or another doubt; inactive = no such curve, though single readings can be large; an effect the other way counts as inactive or inconclusive.

SMILES | FLuc modulator | Rab9 promoter act | ELG1 DNA repair | SMN2 splice up | ELG1 genotox | NPC1 promoter act
CC1(C)Cc2c(sc3nc(-c4ccccc4)oc(=O)c23)CO1 | 1.2µM | - | ? | ? | - | -
Cc1ccc(C(=O)Nc2ccc3c(c2)OCO3)cc1 | 1.3µM | 0.56µM | ? | 7.9µM | 0.46µM | 0.63µM
O=C1CSC(=S)N1/N=C/c1ccc2c(c1)OCCO2 | 17µM | - | - | . | - | -
NS(=O)(=O)c1ccc(Nc2nc(-c3ccc4ccccc4c3)cs2)cc1 | - | - | - | - | - | -
Cc1ccc(C(=O)Nc2nnc(C3CCCCC3)s2)o1 | 9.5µM | 4µM | ? | 11µM | 3.7µM | 1.8µM
COc1ccc(NC(=O)/C(Cl)=C(/Cl)S(=O)Cc2ccccc2)cn1 (stereo not given) | - | - | 8.2µM | - | - | -
COc1cc(OC)c(OC)cc1/C=N/NC(=O)c1cc(-c2cccn2C)n[nH]1 | - | - | - | - | - | -
O=C(NC1CCC(O)CC1)c1ccc(NS(=O)(=O)c2cccc([N+](=O)[O-])c2)cc1 (stereo not given) | - | - | ? | . | - | -
Cc1ccc(OCCN2C(=O)C(=O)c3cc(C)ccc32)cc1 | 15.1µM | - | - | - | ? | -
COc1ccc(NC(=O)/C(C#N)=C\c2ccc(OCc3ccc(C(=O)O)cc3)c(OC)c2)cc1 | - | - | ? | - | ? | -
Cc1ccc(Cn2cc(C(=O)c3ccc(F)cc3)c(=O)c3cc4c(cc32)OCCO4)cc1 | - | - | 21µM | - | - | -
Cc1nn(-c2nc3ccccc3s2)c(N)c1-c1ccccc1 | 1.9µM | 2.2µM | ? | 7.1µM | ? | 2.5µM
Cc1ccc(-c2cc(C(F)F)n3ncc(C(=O)N4CCN(c5ccccn5)CC4)c3n2)cc1 | - | - | 3.7µM | - | - | -
COc1cccc(/C=N/N2C(=O)NC3(CCCCC3)C2=O)c1O | 13.5µM | - | - | - | - | -
N#CC1=C(N)Oc2c(ccc3ccccc23)C1c1cccs1 (stereo not given) | ? | - | ? | - | 18µM | -
CCN(CC)CCn1c(NS(=O)(=O)c2ccc(Cl)cc2)nc2ccccc21 | - | - | - | . | - | -
NC(=O)C1CCCN(C(=O)c2ccc(-c3cccc(Cl)c3Cl)o2)C1 (stereo not given) | 9.5µM | ? | ? | . | ? | ?
Cc1cccc(-n2cc(CNCCN3CCOC3=O)c(-c3cccc(F)c3)n2)c1 | 9.53µM | - | - | . | - | -
Cc1ccc(-n2nc3c(N4CCCC(C(=O)NCc5ccccc5C)C4)nnc(C)c3c2C)cc1 (stereo not given) | - | . | . | . | . | .
Cc1ccc(-c2cn3cccnc3n2)cc1 | 15µM | ? | ? | . | - | 2.8µM
Nc1c(C(=O)NCc2ccco2)c2nc3ccccc3nc2n1CCc1ccccc1F | - | - | - | - | - | -
CCNC(=S)NNC(=O)c1cc(-c2cc(C)ccc2C)nc2ccccc12 | 19µM | - | - | - | - | -
Cc1cccc2cc(CN(CC3CCCO3)C(=O)c3ccncc3)c(=O)[nH]c12 (stereo not given) | - | - | - | - | - | -
N#Cc1ccc(S(=O)(=O)N2CCC(Oc3cccc(C(F)(F)F)c3)CC2)cc1 | - | . | . | - | . | .
Cc1nc(-c2ccc3c(c2)OCCO3)cs1 | 21µM | 3.2µM | ? | ? | ? | 2.8µM
SMILES | FLuc modulator | Rab9 promoter act | ELG1 DNA repair | SMN2 splice up | ELG1 genotox | NPC1 promoter act
CC1(C)OC(=O)C=C[C@]2(C)[C@H]3CC[C@@]4(C)[C@H](C(=O)O)OC(=O)[C@H]5O[C@]54[C@]3(C)C(=O)C[C@@H]12 | - | - | - | . | - | -
CCOc1ccc(C(=O)Nc2ncccc2Cl)cc1 | 15µM | ? | ? | . | ? | ?
O=C(Cc1ccccc1)Nc1ccc2oc(-c3ccncc3)nc2c1 | - | - | - | - | - | -
O=C(c1c[nH]c(C(=O)N2CCN(c3ccccc3F)CC2)c1)c1cccc(Cl)c1Cl | - | - | - | - | - | -
CCC(=O)N(Cc1ccco1)c1nc(-c2ccc(OC)cc2)cs1 | - | ? | ? | - | - | -
COCCn1c(C)nnc1SCC(=O)NNC(=O)c1ccc(Br)cc1 | - | - | - | . | - | -
CCCCOC(=O)c1sc2nc(C)cc(C)c2c1N | 10.7µM | 2.82µM | ? | . | ? | 3.55µM
O=Cc1ccc(Cl)c(Cl)c1 | - | - | - | - | - | -
NC(=O)Cn1cnc2c(nnn2-c2ccc(F)cc2)c1=O | - | - | - | . | - | -
Cc1ccc2nc3ccc(N4CCCCCCC4)nn3c(=O)c2c1 | 5.4µM | ? | ? | ? | - | ?
CCCC(c1nnnn1CC1CCCO1)N1CCN(c2nc3ccccc3s2)CC1 (stereo not given) | - | - | 23.1µM | - | - | -
COc1ccccc1CNC(=O)COc1ccc(C)cc1 | - | - | - | . | - | 3.2µM
CCCCOc1ccc(NC(=O)c2cc(F)c(F)cc2Cl)cc1 | - | - | ? | - | - | -
O=C(NCC(c1cccnc1)N1CCN(c2ccccc2F)CC1)OCc1ccccc1 (stereo not given) | - | - | 23µM | - | - | -
CC(C)(C)OC(=O)N1CCC(c2c(C(=O)N3CCCCC3)cnn2-c2ccc(F)cc2)CC1 | - | . | . | . | . | .
NC(=O)C1CCN(C(=O)CSc2nc3ccccc3s2)CC1 | - | - | ? | - | - | -
COC1CCN(C(=O)C2CCC(=O)N(C3CCCCCC3)C2)CC1 (stereo not given) | 17µM | ? | ? | . | ? | ?
CC1(C)CC(=O)C(C=NCc2ccc3c(c2)OCO3)=C(O)C1 | - | - | - | - | - | -
COc1cccc(CNC(=O)COC(=O)/C=C/c2ccc(SC)cc2)c1 | . | . | - | . | - | .
CCOc1ccc(C2C(C(=O)c3ccco3)=C(O)C(=O)N2CCCn2ccnc2)cc1OC (stereo not given) | - | - | ? | . | - | -
Cc1ccc2nc(-c3ccccc3C)oc(=O)c2c1 | 6.01µM | - | - | . | - | -
N/C(=N\OC(=O)CC1CCCCC1)c1ccncc1 | 19µM | - | ? | . | - | -
CCn1nc(-c2ccccc2)c(-c2ccccc2)c(C(=O)Nc2ccccc2C(N)=O)c1=O | - | . | . | - | . | .
CCC(=O)N1CCc2cc(Br)cc(S(=O)(=O)N3CCC(C(=O)N(CC)CC)CC3)c21 | - | . | . | - | . | .
O=C(Nc1ncccc1O)c1ccc(OCC2CCCO2)cc1 (stereo not given) | 7.6µM | 0.79µM | ? | . | 1.2µM | 0.79µM
SMILES | FLuc modulator | Rab9 promoter act | ELG1 DNA repair | SMN2 splice up | ELG1 genotox | NPC1 promoter act
O=C(c1ccncc1)N1CCC2(CCCN(c3ccccc3)C2)CC1 | . | . | . | - | . | .
CCOc1ccc(OCC)c(NC(=O)CCC(=O)N2CCOc3ccccc32)c1 | - | . | . | . | . | .
Cc1ccc(NC2=CC(=O)C(=O)c3ccccc32)cc1 | 11µM | - | ? | ? | - | -
Cc1nc(NC(=O)c2ccc(Br)o2)sc1C | 7.57µM | ? | ? | ? | - | ?
CC(C)(C)OC(=O)N1CCC(c2nnc(SCc3ccccc3)o2)CC1 | - | . | . | - | . | .
CCCn1c(-c2cccnc2Cl)nc2cc(Cl)c(Cl)cc21 | - | - | - | - | - | -
O=C(N/N=C/c1ccc(Cl)cc1)Nc1ccccc1 | 4.3µM | ? | ? | ? | ? | ?
O=C(/C=C/c1ccccc1Cl)NCCc1ccccc1 | 19µM | ? | ? | ? | - | ?
Cc1ccccc1/C=N/N=C1/NC(=O)CCS1 | ? | - | ? | . | - | -
COc1cccc(/C=C2/SC(=S)N(CC(=O)NNC(=O)c3ccccc3OC)C2=O)c1 | 13.5µM | - | - | . | - | -
CC(=O)N1c2ccc(S(=O)(=O)NCC3CCC(C(=O)Nc4cccc(C)c4C)CC3)cc2CC1C (stereo not given) | - | . | . | . | . | .
CC1CCc2c(sc(NC(=O)c3nc4ncccn4n3)c2C#N)C1 (stereo not given) | 7.57µM | 4.47µM | ? | . | ? | 3.16µM

Screens (PubChem BioAssay)
